Screening results (PubChem BioAssay)
A selection: hits, their analogues and other compounds. The true share with any hit is near 1.9%.
Neddyl block: blocks human cullin neddylation; P61081+Q13564; TR-FRET cullin neddylation, biochemical; inhibition, % at 25 µM; 0.58% of 360,000 active; AID 651699; in the data active = inhibition above about 36%
Bfl-1 A1 inh: inhibitors of the anti-apoptotic protein A1, read as caspase activation. MEF A1-2A-BIM cells, Caspase-Glo 3/7 luminescence, 3 h; percent of clofoctol response, vehicle zero. AID 2462. caspase activation, % (test concentration not listed). 0.066% of 330,000 active;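 active = over half of replicate activation scores above 10%, or exactly half above 10 with the replicate mean above 10; inconclusive = replicate mean below 10 yet half the replicates above 10; inactive = over half of replicates below 10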
dFosB activator: mouse delta FosB homodimer activation; P13346; purified delta FosB, TAMRA-CDK5 oligo fluorescence polarization; percent of positive-control signal above neutral wells; activation, % at 25 µM; 0.99% of 340,000 active;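 active = mean activation above about 17%, with every replicate also reaching it, limit read from the data, passing the limit was not always enough; inconclusive = only one of the two conditions met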
Target sequence (P13346 whole entry, looked up): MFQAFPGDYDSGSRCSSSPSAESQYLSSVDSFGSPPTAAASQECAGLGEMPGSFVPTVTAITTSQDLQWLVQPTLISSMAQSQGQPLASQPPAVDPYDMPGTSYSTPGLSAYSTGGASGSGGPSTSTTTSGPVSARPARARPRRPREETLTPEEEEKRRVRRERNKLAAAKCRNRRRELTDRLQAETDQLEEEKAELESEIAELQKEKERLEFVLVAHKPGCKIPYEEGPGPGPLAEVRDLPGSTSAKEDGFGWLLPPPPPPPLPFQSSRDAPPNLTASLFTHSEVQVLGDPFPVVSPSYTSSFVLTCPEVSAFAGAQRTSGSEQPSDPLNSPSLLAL
Vif inh: HIV Vif inhibition. HEK293T cells, Vif self-association by quenched fluorescence, imaging, 24 h. inhibition, % at 7.49 µM. 0.35% of 340,000 active. AID 602346; in the data active = inhibition above about 50%, passing the limit was not always enough; inconclusive = no clear call, values can overlap the other calls; inactive = below about 31%
INS-1E GSIS act: primary screen for activators of insulin secretion dependent on glucose, INS-1E cells, GLuc reporter luminescence | INS-1E GLuc reporter insulin secretion, 2-3 h | activation, % at 16.6 µM | 0.61% of 370,000 active | AID 743287;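 active = lowest replicate activation of at least 40%, so every replicate reaches that level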
Neddyl conf: confirmation of human cullin neddylation inhibitors | shares compounds with Neddyl block | TR-FRET cullin neddylation biochemical assay | calls only at 25 µM | 13% of 1,800 active | AID 652217; in the data active = inhibition above about 40%;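 note: neddylation substrate is the cullin 1 ring ligase complex with SKP2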
Large screens that a line does not name were inactive (follow-up assays come after a bar, where shown).

CCCc1cc(-n2ccnc2)n2c(nc3ccccc32)c1C#N	none (not shown: Neddyl block, INS-1E GSIS act)
O=C1S/C(=C/c2ccc(N3CCOCC3)o2)C(=O)N1Cc1ccc(F)cc1	none (no result: INS-1E GSIS act)
O=C(Nc1ccc([N+](=O)[O-])cc1)C(Cc1ccccc1)N1C(=O)c2cccc3cccc(c23)C1=O (stereo not drawn)	Bfl-1 A1 inh 5.5
C[C@@H]1CN([C@@H](C)CO)C(=O)c2cc(-c3cccc(F)c3)cnc2O[C@@H]1CN(C)C(=O)C1CCC1	none (no result: Neddyl block, Bfl-1 A1 inh, dFosB activator, Vif inh)
Cc1cc(=O)oc2cc(NC(=S)NCc3ccccn3)ccc12	none
Nc1nc2ccc(Cl)cc2cc1C(=O)NCCc1c[nH]c2ccccc12	none (no result: Bfl-1 A1 inh, dFosB activator, Vif inh, INS-1E GSIS act)
O=C(O)CCC1(CCC(=O)O)CCCC(CCC(=O)O)(CCC(=O)O)C1=O	INS-1E GSIS act 46.6 (no result: Bfl-1 A1 inh)
CCCOc1ccc(-c2cc(C(F)(F)F)c(C#N)c(SCC(=O)O)n2)cc1	Neddyl block 40 | Neddyl conf inactive
O=C(NC1CCCCC1)C(c1ccc(C(F)(F)F)cc1)n1c(=O)c(-c2ccccc2)nc2ccccc21 (stereo not drawn)	Neddyl block 41 (no result: Bfl-1 A1 inh, dFosB activator, Vif inh) | Neddyl conf inactive
CN1c2ccccc2C(O)=C(C(=S)Nc2ccccc2)S1(=O)=O	none (no result: INS-1E GSIS act)
NNc1nc(-c2ccccc2)c2cc(Cl)ccc2n1	none
CC(NC(=O)C1=CC=CN2CCS(=O)(=O)N=C12)c1ccc(Cl)c(Cl)c1 (stereo not drawn)	Neddyl block 44 (no result: INS-1E GSIS act) | Neddyl conf active
CO[C@@H]1CN(C)C(=O)c2ccc(NC(=O)c3ccc4c(c3)OCO4)cc2OC[C@H](C)N(CC2CC2)C[C@H]1C	none (no result: Neddyl block, Bfl-1 A1 inh, dFosB activator, Vif inh)
CN(C)c1ccc(/C=N/NC(=O)CCc2nc3ccccc3[nH]2)cc1	Neddyl block 41 | Neddyl conf active
CN(C)C(=O)c1cccc(-c2ccc3c(c2)[C@@H]2[C@@H](CCN2C(=O)C2CCCCC2)[C@@H](CO)N3)c1	none (no result: Neddyl block, Bfl-1 A1 inh, dFosB activator, Vif inh)
O=C(C[C@H]1CC[C@@H]2[C@H](COC[C@@H](O)CN2Cc2ccccc2F)O1)N1CCc2ccccc2C1	none (no result: Neddyl block, Bfl-1 A1 inh, dFosB activator, Vif inh)
Cc1cc(C)c2nc(N3CCN(C)CC3)c(C#N)cc2c1	Neddyl block 42 (no result: INS-1E GSIS act) | Neddyl conf inactive
COC(=O)C1=C(C)N(Cc2cccc(C(F)(F)F)c2)C(=NCc2ccc(OC)cc2)NC1c1ccc(F)cc1 (stereo not drawn)	INS-1E GSIS act 285 (no result: Neddyl block, Bfl-1 A1 inh, dFosB activator, Vif inh)
O=C(CSc1nc2ccccc2[nH]1)NCc1ccc2c(c1)OCO2	none
Cc1ccc2nc(N3CCN(C)CC3)c(C#N)cc2c1	Neddyl block 40 (no result: INS-1E GSIS act) | Neddyl conf inactive
C[C@H]1CCCCO[C@H](CN(C)CC2CCCCC2)[C@@H](C)CN([C@@H](C)CO)C(=O)c2cc(NC(=O)Cc3ccccc3)ccc2O1	none (no result: Neddyl block, Bfl-1 A1 inh, dFosB activator, Vif inh)
Cc1c(OCc2ccc(C(=O)O)o2)ccc2c3c(c(=O)oc12)CCC3	Neddyl block 51 (no result: INS-1E GSIS act) | Neddyl conf inactive
C[C@@H]1CCCCO[C@@H](CN(C)Cc2ccc(C(=O)Nc3ccccc3N)cc2)[C@@H](C)CN([C@H](C)CO)C(=O)c2cc(N(C)C)ccc2O1	none (no result: Neddyl block, Bfl-1 A1 inh, dFosB activator, Vif inh)
COc1cccc(/C=C/C(=O)OCC(=O)Nc2nnc(-c3ccccc3)o2)c1	Neddyl block 47 (no result: INS-1E GSIS act) | Neddyl conf inactive
Cc1nn(CC(=O)Nc2ccncc2)c(C)c1[N+](=O)[O-]	none
CC(C)NC(=O)N(C)C[C@@H]1Oc2cc(Br)ccc2S(=O)(=O)N([C@@H](C)CO)C[C@@H]1C	none (no result: Neddyl block, Bfl-1 A1 inh, dFosB activator, Vif inh)
CN(C)c1ccc(/C=C/c2c([N+](=O)[O-])c(=O)n(C)c(=O)n2C)cc1	Neddyl block 44 (no result: Bfl-1 A1 inh) | Neddyl conf inactive
COc1ccc(CN(C)C[C@@H]2Oc3c(NS(=O)(=O)c4ccc(Cl)cc4)cccc3C(=O)N([C@@H](C)CO)C[C@H]2C)cc1	none (no result: Neddyl block, Bfl-1 A1 inh, dFosB activator, Vif inh)
O=C(Nc1ccccc1)N1CCCCN2[C@@H](CO)[C@H](c3ccc(C#Cc4cccnc4)cc3)[C@@H]2C1	none (no result: Neddyl block, Bfl-1 A1 inh, dFosB activator, Vif inh)
c1ccc(-c2nn3c(-c4ccccc4)nnc3s2)cc1	none (no result: INS-1E GSIS act)
Cc1c(OC(C)C(=O)NCc2ccccn2)ccc2c3c(c(=O)oc12)CCC3 (stereo not drawn)	Neddyl block 54 | Neddyl conf active
C[C@H]1CN([C@@H](C)CO)S(=O)(=O)c2ccc(-c3cccnc3)cc2O[C@@H]1CN(C)C(=O)CC1CC1	none (no result: Neddyl block, Bfl-1 A1 inh, dFosB activator, Vif inh)
CCN(CC)c1cc(C)c2cc(NC(=O)CNC(C)=O)ccc2n1	Neddyl block 43 | Neddyl conf active
COc1ccccc1C(=O)NC(=O)CSc1nnc2ccccn12	Neddyl block 44 (no result: INS-1E GSIS act) | Neddyl conf inactive
COC(=O)c1ccc2c(c1)C(=O)/C(=C/c1ccc(C)cc1)O2	none
CCN1C(=O)c2cccc3c(NC(=O)c4cccc(N5C(=O)CCC5=O)c4)ccc1c23	none
CC(=O)OCCc1c2ccccc2c(CCCN(C)C)c2ccccc12	Neddyl block 36 (not shown: INS-1E GSIS act)
CC1(C)C2CCC1(CS(=O)(=O)NC1CCCC1)C(=O)C2 (stereo not drawn)	Neddyl block 43 | Neddyl conf inactive
COC(=O)c1ccc(COc2ccc3c(C)c(C)c(=O)oc3c2C)o1	none (no result: Neddyl block, Bfl-1 A1 inh, dFosB activator, INS-1E GSIS act)
Cc1cc(-c2ccc3c(c2)COc2c4ccccc4nn2-3)on1	Neddyl block 43 | Neddyl conf inactive
C[C@H](CO)N1C[C@H](C)[C@@H](CN(C)S(=O)(=O)c2ccccc2)Oc2cc(C#Cc3ccncc3)ccc2S1(=O)=O	none (no result: Neddyl block, Bfl-1 A1 inh, dFosB activator, Vif inh)
CNS(=O)(=O)c1cccc(C(=O)OCc2cc(=O)oc3c(C)c(O)ccc23)c1	none
Cc1cc(C)cc(NC(=O)[C@H](Cc2c[nH]c3ccccc23)NC(=O)[C@@H]2Cc3ccccc3CN2)c1	none (no result: INS-1E GSIS act)
CCOc1ccc(Nc2nc(N)c([N+](=O)[O-])c(NCc3ccccc3)n2)cc1	dFosB activator inconclusive
CC(C)(C)c1ccc(OCC(=O)N/N=C/c2ccc(N3CCOCC3)cc2)cc1	Neddyl block 54 | Neddyl conf inactive
CCc1nnc(NC(=O)c2ccc(-c3ccccc3Cl)o2)s1	Neddyl block 45.3 (no result: INS-1E GSIS act)
COc1cccc(S(=O)(=O)Nc2ccc3c(c2)[C@H]2C[C@H](CC(=O)NCc4ccccc4F)O[C@H](CO)[C@H]2O3)c1	none (no result: Neddyl block, Bfl-1 A1 inh, dFosB activator, Vif inh)
COCCNC(=O)C[C@H]1CC[C@@H]2[C@H](COc3ccc(NC(=O)Cc4ccccc4)cc3C(=O)N2C)O1	none (no result: Neddyl block, Bfl-1 A1 inh, dFosB activator, Vif inh)
Cc1ccccc1-c1ccc2c(c1)O[C@H](CN(C)C)[C@@H](C)CN([C@@H](C)CO)S2(=O)=O	none (no result: Neddyl block, Bfl-1 A1 inh, dFosB activator, Vif inh)
CN(C)c1cccc(C(=O)OCC(=O)N2CCc3ccccc3C2)c1	Neddyl block 42 | Neddyl conf inactive
COc1cc2[nH]c(=O)n(CCCC(=O)NC3CCCCC3)c(=O)c2cc1OC	Vif inh 55.2 (no result: INS-1E GSIS act)
COc1cc(/C=N/NC(=O)c2ccc(CSc3nc4ccccc4[nH]3)cc2)cc(OC)c1OC	Neddyl block 49 | Neddyl conf active
O=C(N/N=C/c1ccc(N2CCOCC2)s1)c1ccc(NS(=O)(=O)c2cccs2)cc1	Neddyl block 50 | Neddyl conf active
CCOc1ccc(CCN2C(=S)N([C@@H](Cc3ccccc3)CN3CCC[C@@H]3CN3C(=S)NC[C@@H]3Cc3ccc(O)cc3)C[C@@H]2CC(C)C)cc1	none (no result: Bfl-1 A1 inh, dFosB activator)
Cc1ccc(S(=O)(=O)N(C)C[C@@H]2OCCCC[C@H](C)Oc3ccc(NC(=O)CCC(F)(F)F)cc3C(=O)N([C@H](C)CO)C[C@@H]2C)cc1	none (no result: Neddyl block, Bfl-1 A1 inh, dFosB activator, Vif inh)
